Data: PubChem BioAssay (NCATS)
Results filed as inconclusive are left out. Unmarked numbers belong to inactive results. The call rests on the fitted dose curve; in most records, active means well fitted inhibition curve with a large enough effect; inconclusive means small, poorly fitted or top-dose-only effect; inactive means flat fitted curve, though single readings scatter.

target: Calcium and integrin-binding protein 1 (Homo sapiens) (UniProt Q99828); assay: Primary qHTS for Identification of Calcium Integrin Binding Protein 1 (CIB1) Competitor (AID 1508620); settings: CIB1-GST / FITC-alphaIIb peptide fluorescence polarization; series mostly up to 114 µM; activity change, negative = inhibition: at the top concentration;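 further: GST tagged CIB1 binding a fluorescein labelled alphaIIb integrin peptide tracer; top concentration of the series differs between compounds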
Sequence (Q99828 whole entry, looked up): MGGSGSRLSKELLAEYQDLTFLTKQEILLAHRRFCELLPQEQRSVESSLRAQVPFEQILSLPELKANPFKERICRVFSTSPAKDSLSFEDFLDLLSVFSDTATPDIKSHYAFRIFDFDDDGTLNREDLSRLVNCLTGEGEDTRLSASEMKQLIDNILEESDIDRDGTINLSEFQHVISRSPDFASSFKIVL
In short: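 Fluorescence polarization competition: CIB1-GST (1 uM final) preincubated with compound 15 min at room temperature, then FITC-labeled alphaIIb peptide (100 nM final) added for another 15 min. Polarization read at Ex 480/Em 540.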
On the % scale 0 is the no-effect control and ±100 the full control effect.

Row | SMILES | activity change, negative = inhibition
1 | COc1ccc(C2c3c(N)nc(CCCc4ccccc4)nc3Oc3ccc4ccccc4c32)cc1OC (stereo unspecified) | 6.89%
2 | CCc1ccccc1C(=O)N1CCc2cc(-c3nc(NC(=O)Cc4ccc5c(c4)OCO5)sc3C)ccc21 | 0.376%
3 | CC(C)Nc1nc(C#N)nc(Nc2ccccc2)n1 | -1.99%
4 | Cc1ccc2nc3sc(C(=O)NC4CCCC4)cc3cc2c1 | 7.06%
5 | CN(CCc1cccs1)c1ncnc2ccc(-c3ccc4c(c3)OCO4)cc12 | 3.79%
6 | Cc1ccc2nc3sc(C(=O)N4CCC(C(N)=O)CC4)cc3cc2c1 | -0.511%
7 | S=C(Nc1cc(Cl)ccn1)N1CCN(c2cccc(Cl)c2Cl)CC1 | 2.26%
8 | Cc1ccc(OCCn2c(CCNC(=O)/C=C/c3ccccc3Br)nc3ccccc32)cc1 | 27.3%
9 | O=S1(=O)N=C(Oc2ccccc2-c2ccccc2)c2ccccc21 | -18.4%
10 | O=C1Cc2cc(S(=O)(=O)N3CCN(c4ccc(Br)cc4)CC3)ccc2N1 | 0.193% [at 228 µM]
11 | CCc1ccc(NC(=O)c2[nH]c(C)c(C(C)=O)c2C)cc1S(=O)(=O)Nc1ccc(C#N)cc1 | -7%
12 | O=C(NCc1ccccc1)n1cc(P(=S)(c2ccccc2)c2ccccc2)c2ccccc21 | -0.464%
13 | Cc1cccc(CNc2ccnc(-c3ccc(C(F)(F)F)cc3)n2)c1 | 2.56%
14 | Cc1ccc(OCCn2c(CCN(C)C(=O)C3CCCCC3)nc3ccccc32)cc1 | -9.81%
15 | CCOC(=O)CCc1cc(F)c(S(=O)(=O)N2CCN(S(=O)(=O)c3ccc4c(c3)OCCO4)CC2)cc1F | 5.87%
16 | COc1cc(O)c(C(CC(=O)N2CCC(c3ccccc3)CC2)c2ccc3c(c2)OCO3)c(OC)c1 (stereo unspecified) | -0.653% [at 228 µM]
